This is part of a sample that, as a whole, favours compounds with a hit. Of some 83,000 tested, about 20% had one in any assay.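 Negative percent growth values reflect cell death: -40 means 40% of the cells present at the start died, and -100 means all died.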 Values without a mark were called inactive. Activity calls are given as the source filed them. How the source made its calls: active means growth percent below 10; inactive means the rest.
Experiments:
Assay in all cases: NCI-60 one-dose screen, 48 h (100 = growth as untreated, 0 = no growth, -100 = all killed)
Conditions in all cases: 10 µM
K-562 leukemia = system: K-562 leukemia
MALME-3M melanoma = system: MALME-3M melanoma
MDA-MB-231 breast = system: MDA-MB-231 breast
RXF 393 renal = system: RXF 393 renal
SF-268 CNS = system: SF-268 CNS
SF-295 CNS = system: SF-295 CNS
SF-539 CNS = system: SF-539 CNS
UACC-257 melanoma = system: UACC-257 melanoma
M14 melanoma = system: M14 melanoma
HCT-15 colon = system: HCT-15 colon

| Compound | growth (K-562 leukemia) | growth (MALME-3M melanoma) | growth (MDA-MB-231 breast) | growth (RXF 393 renal) | growth (SF-268 CNS) | growth (SF-295 CNS) | growth (SF-539 CNS) | growth (UACC-257 melanoma) | growth (M14 melanoma) | growth (HCT-15 colon) |
| --- | --- | --- | --- | --- | --- | --- | --- | --- | --- | --- |
| Clc1ccc(-c2cn(-c3ccccc3)c(-c3ccccc3)n2)c(Cl)c1 | 24.8% | -43.3% (active) | -11.7% (active) | 41.3% | -26.7% (active) | 19.5% | -22.2% (active) | 52.2% | 16.7% | -71.4% (active) |
| CCCCOc1ccc(NC(=O)Nc2nnc(C)s2)cc1 | 83.8% | 118% | 90.7% | 110% | 109% | 87.4% | 95.3% | 22.5% | 91.4% | 99.5% |
| CCN1CCN(c2nc3ccccc3c3c(=O)c4ccccc4sc23)CC1 | 12.8% | 52.5% | -2.38% (active) | 29.8% | 45.6% | 24.6% | 48% | 73.9% | -18.5% (active) | 31.8% |
| COc1cc(Cl)cc(-c2nn(-c3cccc(NC(=O)Nc4cc(C(F)(F)F)cc(C(F)(F)F)c4)c3)cc2-c2ccncc2)c1 | 6.4% (active) | -19.2% (active) | -75% (active) | -29.3% (active) | 14.2% | -43.2% (active) | -17.7% (active) | -25.6% (active) | 1.22% (active) | 6.21% (active) |
| N=C(N)c1ccc(-c2ccc(-c3cccs3)s2)cc1 | -56% (active) | -80.1% (active) | 75.8% | 75.8% | 101% | 16.4% | 89.5% | 34.6% | 30.3% | 0.674% (active) |
| Cc1ccc(N=Nc2c(N)nc(N)[nH]c2=O)cc1C | 90.9% | 89.9% | 117% | 110% | 111% | 112% | 102% | 107% | 97.2% | 103% |
| Cc1cc(Cc2cc(C)c(O)c(C)c2)cc(C)c1O | 13.2% | 46.5% | 59.6% | 58.1% | 64.1% | 42.6% | 37.2% | 51.5% | 29.9% | 38.2% |
| C=C1c2c(C)nn(-c3ccc(OC)cc3)c2N(C)C23C[C@@H]1C1(C)c4c(C)nn(-c5ccc(OC)cc5)c4N(C)C(C)(C[C@H]12)C3 (stereo not given in full) | 15.5% | 53.9% | 39.7% | 67.9% | 36.8% | 101% | 62.5% | 26.8% | 40% | 26.3% |
| COc1cc(-c2nc(Nc3nc4ccccc4s3)[nH]c(=O)c2C#N)cc(OC)c1O | 100% | 118% | 106% | 105% | 123% | 116% | 108% | 102% | 96.3% | 107% |
| COc1ccc(-c2nc(-c3nc4cc(Cl)c(F)cc4[nH]3)c3ccccn23)cc1 | 40.3% | 97.4% | 57.5% | 87.8% | 75.3% | 45.1% | 92.8% | 61.9% | 66.2% | 59.5% |
| O=c1[nH]c2ccc(Cl)cc2c2ccccc12 | 110% | 60.7% | 78.2% | 61.1% | 79.4% | 97.9% | 80.1% | 105% | 94.7% | 93.3% |
| COc1cccc(C(=O)Nc2ccc(CN3CCc4nc5cc(OC)c(OC)cc5cc43)cc2)c1 | 24.5% | 51.8% | 48% | 48.7% | 47% | 65.7% | 66.5% | 35.9% | 38.1% | 47.7% |
| Cc1ccc(-c2n[nH]c(=O)c3noc(-c4ccc(C)cc4)c23)cc1 | 13.2% | 26.4% | 58.1% | 38% | 53.5% | 49.3% | 3% (active) | 55.9% | 28.8% | 33.1% |
| C#Cc1ccc(-n2c(/C=C/c3ccc(C(F)(F)F)cc3)nc3ncccc3c2=O)cc1 | 4.03% (active) | 39.1% | 56.9% | -10.4% (active) | 31.4% | 32.6% | 45.2% | 29% | 10.7% | 22.3% |
| Cc1cccc2c1O/C(=C\c1ccc([N+](=O)[O-])o1)C2=O | -44.2% (active) | -32.4% (active) | -47.3% (active) | -80.8% (active) | -39.8% (active) | 31.1% | -59.2% (active) | -65% (active) | -54.1% (active) | -55.2% (active) |
| CC(=O)N1N=C(c2ccc(Cl)cc2)CC1c1sc(Cl)nc1Cl (stereo not given) | 66.1% | 94.8% | 82.1% | 80.5% | 80.1% | 80.3% | 104% | 91.9% | 94.6% | 96.3% |
| Cc1ccc(CC#N)cc1C | 73.8% | 121% | 97.2% | 83.2% | 86.2% | 93% | 87.5% | 127% | 96.9% | 95.4% |
| O=C(Nc1ccc(CN2CCc3nc4cc(O)c(O)cc4cc32)cc1)c1ccc(Cl)c(Cl)c1 | 115% | 93% | 103% | 89.4% | 96.6% | 101% | 94.2% | 103% | 98.4% | 101% |
| CN(C)N=Nc1nn(C(=O)Nc2ccc(Cc3ccccc3)cc2)c2ccccc12 | 18.4% | 53.8% | 58.2% | 94.8% | 63.5% | 9.64% (active) | 4.93% (active) | 29.3% | 20.4% | 36.2% |
| COc1ccc(OC)c(/C=C/c2nc(SCc3ccccc3)n(-c3ccc(Cl)cc3)n2)c1 | 18.2% | 34.9% | 67.1% | 82.8% | 57.7% | -15.4% (active) | 44.2% | 74% | 14.1% | 34% |

| Compound | growth (K-562 leukemia) | growth (MALME-3M melanoma) | growth (MDA-MB-231 breast) | growth (RXF 393 renal) | growth (SF-268 CNS) | growth (SF-295 CNS) | growth (SF-539 CNS) | growth (UACC-257 melanoma) | growth (M14 melanoma) | growth (HCT-15 colon) |
| --- | --- | --- | --- | --- | --- | --- | --- | --- | --- | --- |
| O=C(Nc1nc(-c2ccccc2Cl)cs1)c1cc(-c2ccc(Cl)cc2)nc2ccc(Cl)cc12 | 14.8% | 41.5% | 22% | 88.8% | 28.3% | 89.4% | -5.27% (active) | 66.8% | -2.68% (active) | 8.89% (active) |
| CCCCCCCCCCCCCCCC(=O)OC1[C@@H](OC(=O)CCCCCCCCCCCCCCC)[C@@H](C(=O)N[C@@H](CCCCN)C(=O)OC)O[C@H]1n1cnc2c(=O)[nH]c(NC(=O)C(C)C)nc21 (stereo not given in full) | 82.9% | 98.5% | 118% | 105% | 97.1% | 108% | 103% | 90.1% | 93.7% | 96.6% |
| COc1cc(C(=O)N2CCN(c3ccccc3OC)CC2)c(N)cc1OCCCN1CCN(c2ccccc2OC)CC1 | 8.81% (active) | 83.4% | 80.3% | 92.5% | 110% | 96.9% | 89.9% | 104% | 85.2% | 98.7% |
| Nc1c(C(=O)Nc2cccc3ccccc23)sc2nc3c(cc12)C(=O)CCC3 | 10.3% | 59.9% | 8.28% (active) | -5.71% (active) | 36.1% | -1.44% (active) | -13.1% (active) | 45% | 12.6% | 18.9% |
| COc1ccc(-c2cc(-c3ccc(N(C)C)cc3)c(C#N)c(N3CCCC3)n2)cc1 | 69.3% | 122% | 64.1% | -2.09% (active) | 96.7% | 93.8% | 88.8% | 88% | 73.3% | 71.4% |
| O=C1CC[C@@H]2CCCC[C@@H]2C1 | 110% | 98.8% | 96% | 130% | 113% | 110% | 102% | 116% | 101% | 113% |
| CCCCCCCNc1nc(C=O)ncc1-c1ccc(C(F)(F)F)cc1 | 89.4% | 86.8% | 117% | 97% | 98.8% | 103% | 107% | 107% | 102% | 97.6% |
| O=C(Nc1cccc(-n2cc(-c3ccncc3)c(-c3ccc(O)c(Cl)c3)n2)c1)Nc1cccc(C(F)(F)F)c1 | 2.72% (active) | -24.1% (active) | -22.1% (active) | -11.7% (active) | 9.04% (active) | -12.6% (active) | -8.84% (active) | -19% (active) | -8.16% (active) | 14.9% |
| C#Cc1ccc(-n2c(/C=C/c3cc(OC)cc(OC)c3)nc3ncccc3c2=O)cc1 | 75.3% | 83.2% | 53.5% | 64.8% | 65.3% | 75.7% | 87.8% | 66.3% | 81.2% | 82.8% |
| Cc1c(Cl)cccc1NC(=O)c1sc2nc3c(cc2c1N)C(=O)CCC3 | 7.09% (active) | 40.1% | 12.6% | -16.4% (active) | 37.4% | -8.15% (active) | -40.7% (active) | 48.1% | 3.72% (active) | 21% |
| Nc1nc(N)c(NC(=O)CNc2ccc(C(=O)O)cc2)c(N)n1 | 106% | 112% | 106% | 96.4% | 119% | 99.2% | 101% | 103% | 111% | 112% |
| COc1ccc(-c2nn(-c3cccc(NC(=O)c4cc(C(F)(F)F)cc(C(F)(F)F)c4)c3)cc2-c2ccncc2)cc1Cl | 31.3% | 42.5% | 74% | 62.8% | 72.6% | 53.9% | 67.4% | 62% | 64% | 73.7% |
| Cn1c(N)c(N=Nc2ccc(S(=O)(=O)Nc3nccs3)cc2)c(=O)n(C)c1=O | 90.2% | 86.8% | 111% | 130% | 103% | 91% | 98.3% | 95.6% | 101% | 110% |
| COc1ccc(-c2nc(-c3nc4cc(Cl)c(Cl)cc4[nH]3)c3ccccn23)cc1 | 59.8% | 18% | -18.3% (active) | -39.4% (active) | 21% | 13.9% | 8.32% (active) | 63.6% | 70.1% | 76.7% |
| COc1ccc(N2C(=O)C3c4[nH]c5ccc(OCc6ccccc6)cc5c4C4CCC(C(C)C)CC4C3C2=O)cc1 (stereo not given) | 117% | 107% | 101% | 102% | 96.7% | 114% | 118% | 96.1% | 124% | 16.3% |
| O=C1/C(=C\c2ccc(Cl)cc2)CN(C(=S)Nc2ccccc2)C/C1=C\c1ccc(Cl)cc1 | 2.61% (active) | -39.9% (active) | -17.3% (active) | -88.6% (active) | -72.4% (active) | -53.3% (active) | -94.4% (active) | -55.4% (active) | -65.3% (active) | -34.7% (active) |
| O=C(Nc1cccc(-n2cc(-c3ccncc3)c(-c3ccc(O)c(Cl)c3)n2)c1)c1ccc(Cl)c(Cl)c1 | 30.1% | 29.5% | -19.9% (active) | 16% | 74.1% | 13.9% | 35.8% | 10.8% | 29.2% | 24% |
| O=C(Nc1cccc(-n2cc(-c3ccncc3)c(-c3ccc(O)c(Cl)c3)n2)c1)c1cc(C(F)(F)F)cc(C(F)(F)F)c1 | 35.9% | 70.4% | -45% (active) | 33.5% | 76.8% | 24.9% | 56.1% | 66.9% | 59.6% | 44.9% |
| COc1ccc(OC)c(NC(=O)c2sc3nc4c(cc3c2N)C(=O)CCC4)c1 | 61.7% | 86.4% | 86.9% | 85.4% | 110% | 80.9% | 97.3% | 93.5% | 93.9% | 80.6% |

From PubChem BioAssay (NCI)
